High-throughput results as filed in PubChem.
Shown are actives, neighbours in structure and some others; about 1.5% of the full set was active somewhere.
TrxR1 substrate: qHTS Assay for Substrates of Mammalian Selenoprotein Thioredoxin Reductase 1 (TrxR1): qHTS | purified TrxR1 substrate turnover, NADPH consumption readout | Potency, µM (series often up to 114 µM) | Thioredoxin reductase 1, cytoplasmic (Rattus norvegicus), O89049 | 390,000 compounds, 0.01% hits; further: nearly all actives have a fitted effect of over 50% in size
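Rat TrxR1, dispensed at 90 nM, was prereduced with 400 uM NADPH (final) for 5 min at ~22 deg C, then incubated with compound 15 min before 400 uM selenite. A first-read NADPH fluorescence drop versus no-compound background flagged substrates.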
Coupling enz: qHTS Assay for Inhibitors of Fructose-1,6-bisphosphate Aldolase from Giardia Lamblia: Coupling assay counterscreen; coupling enzyme system counterscreen, AmpLite Red fluorescence; activity change, negative = inhibition, % at 58.2 µM, hits read low; 290,000 compounds, 0.67% hits; AID 2472, 2010; in the data active means activity change below about -30%
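Counterscreen lacking aldolase: glyceraldehyde-3-phosphate coupling-enzyme reagent preincubated 10 min at RT with compound (at 57.5 uM final), then substrate/coupling system with AmpLite Red added; fluorescence read at 525/598 nm after 20 min RT.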
Eya2 phos inh: qHTS Assay for Inhibitors of the Phosphatase Activity of Eya2; 330,000 compounds, 0.006% hits; Potency, µM (highest dose often 76.9 µM), most hits filed as inhibitors; recombinant Eya2, OMFP fluorescence dephosphorylation (OMFP is methylfluorescein phosphate)
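Eya2 (0.2 uM) preincubated 10 min at ambient with compound, then OMFP substrate added at 50 uM; 10 min reaction in 50 mM HEPES pH 7.5, 50 mM NaCl, 5 uM MgCl2, 0.05% BSA, 1 mM DTT. Fluorescence read at Ex 485/Em 525 nm.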
TrxR1 inh: qHTS Assay for Inhibitors of Mammalian Selenoprotein Thioredoxin Reductase 1 (TrxR1): qHTS; Thioredoxin reductase 1, cytoplasmic (Rattus norvegicus), O89049; recombinant rTrxR1, NADPH fluorescence consumption, selenite substrate; Potency, µM (series often up to 114 µM), usual class: inhibitors; 390,000 compounds, 1% hits; AID 588453, 2011; further: nearly all actives have a fitted effect of over 65% in size
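Rat TrxR1 (90 nM in the dispensed reagent) was pre-reduced with 400 uM NADPH for 5 min at room temperature, then incubated with compound for 15 min. After 400 uM selenite was added, NADPH fluorescence (Ex 340/Em 450 nm) was followed for 8 min.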
IDH1 R132H inh: qHTS for Inhibitors of mutant isocitrate dehydrogenase 1 (IDH1): qHTS | Isocitrate dehydrogenase [NADP] cytoplasmic (Homo sapiens), O75874 | IDH1-R132H enzyme, NADPH consumption, diaphorase/resazurin fluorescence | Potency, µM (doses to about 76.6 µM), usual class: inhibitors | 390,000 compounds, 0.093% hits; further: nearly all actives have a fitted effect of over 65% in size
Target sequence (O75874 whole entry R132H, stated change not applied): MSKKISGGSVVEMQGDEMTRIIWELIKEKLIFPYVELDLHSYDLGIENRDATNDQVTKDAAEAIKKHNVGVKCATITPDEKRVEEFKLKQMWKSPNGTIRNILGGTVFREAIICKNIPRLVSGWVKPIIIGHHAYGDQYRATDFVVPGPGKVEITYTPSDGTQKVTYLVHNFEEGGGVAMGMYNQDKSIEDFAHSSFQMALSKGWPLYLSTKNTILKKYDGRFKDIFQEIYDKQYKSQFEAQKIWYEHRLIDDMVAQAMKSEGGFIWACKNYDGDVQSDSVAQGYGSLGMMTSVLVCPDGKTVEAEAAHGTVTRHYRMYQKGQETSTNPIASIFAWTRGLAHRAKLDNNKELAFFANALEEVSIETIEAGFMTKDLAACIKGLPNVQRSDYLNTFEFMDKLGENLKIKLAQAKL
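IDH1-R132H (0.5 ug/mL dispensed) in pH 7.5 Tris buffer was preincubated 30 min with compound, then given a substrate mix of 0.016 mM NADPH and 2 mM alpha-KG for 80 min at room temperature; remaining NADPH was read by diaphorase/resazurin fluorescence.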
A number is an active result; n = inactive; u = inconclusive; x = no result given; ! = not confirmed by another sample; [ ] = remark or other dose. Unless noted, the call rests on the fitted dose curve; in most records, active means well fitted curve in the direction sought with a large enough effect; inconclusive means small, poorly fitted or top-dose-only effect, or another doubt; inactive means no such curve, though single readings can be large; an effect the other way counts as inactive or inconclusive.

SMILES	TrxR1 substrate	Coupling enz	Eya2 phos inh	TrxR1 inh	IDH1 R132H inh
CN(CCOC(=O)/C=C/c1ccco1)Cc1ccccc1	n	n	n	44.7µM	n
O=C1C=CC(=O)N1c1cccc(-c2ccccc2)c1	n	n	n	2.5µM	n
CC1OC(OCC2OC(Oc3cc(O)c4c(c3)OC(c3ccc(O)cc3)CC4=O)C(O)C(O)C2O)C(O)C(O)C1O (centres undefined)	x	n	x	x	x
COC(=O)CCC(=O)OC1(C)C(=O)C=C2C=C3CCCN3C=C2C1=O (centres undefined)	n	n	n	u	n
CCCCCC(=O)Nc1cccc(C2=NOC3(C2)C[C@H](C(N)=O)N(C(=O)CC#N)C3)c1 (some centres undefined)	x	n	n	x	x
CCn1c(SCC(=O)NCc2ccco2)nnc1C1CCCC1	n	n	n	u	n
COc1cc2ncnc(N3CCN(C(=O)Nc4ccc(Oc5ccccc5)cc4)CC3)c2cc1OC	n	x	x	n	x
CC(C)(C)NC(=O)C(c1cccnc1)N(C(=O)c1ccc(Cl)nc1)C1CCCC1 (centres undefined)	n	-50.9	n	n	n
Cc1ccc(Cl)c2c1N[C@@H](c1ccc(C(=O)O)cc1)[C@H]1CC=C[C@@H]21	n	x	x	n	n
CCN(CC)C(=O)COC(=O)c1ccc(O)cc1	n	n	x	n	n
C=C1CC(COc2cc(=O)oc3ccccc23)(c2ccccc2)OC1=O (centres undefined)	n	x	x	32µM	n
O=C(NC(=S)Nc1ccc2c(c1)OCCO2)c1ccccc1	n	n	n	7.1µM	n
C/C=C/C=C/C(=O)N1CC2(CC(c3cccc(NC(=O)/C=C/C)c3)=NO2)C[C@@H]1C(N)=O (some centres undefined)	n	n	n	u	n
COC(=O)C/C=C\[C@@H](C)[C@@H](/C=N\O[C@@H](C)c1cn([C@H]2COC[C@H]2O)nn1)NS(=O)(=O)c1ccc(C)cc1	x	n	x	x	x
CC(=O)N=c1sc2nc3ccccc3nc2n1N(C(C)=O)C(C)=O	n	n	n	39.8µM	n
Cc1ccc(/C=C2\C(=O)NC(=O)N2C)o1	n	n	n	50.1µM	n
COC(=O)C1=C[C@@H](C(=O)OC)C2C3=C(C(=O)[C@@]2(C)NC(=O)c2ccccc2)[C@H](C)n2c(=O)n(-c4ccccc4)c(=O)n2[C@@H]3C1 (some centres undefined)	n	n	x	n	x
COc1ccc(CCNC(=O)c2cnn3c2NC(=C2CC2)C=C3C(F)F)cc1OC	n	x	x	n	x
Nc1ncnc(Sc2ccccc2)c1[N+](=O)[O-]	n	n	n	n	n
CCc1cc(N2CCOCC2)cc2c1[nH]c1ccccc12	n	-43.4	n	n	n
C=CC(=O)N1C/C(=C/c2ccccc2)C(=O)/C(=C\c2ccccc2)C1	n[11.4 µM]	x	x	4µM	n
Cc1ccc(-c2ccc(/C=C3/NC(=O)NC3=O)o2)cc1[N+](=O)[O-]	n	n	n	n	n
O=C1c2ccc3c4c(ccc(c24)C(=O)N1CCCCO)C(=O)N(CCCCO)C3=O	n	-40	n	n	n
CCCN1CNc2c(c(=O)[nH]c(=S)n2Cc2ccc(OC)c(OC)c2)C1	n	x	x	u	x
CN(C)C(=O)COc1ccccc1C(=O)OCC(=O)N(CCC#N)c1ccccc1	n	x	x	n	x
SMILES	TrxR1 substrate	Coupling enz	Eya2 phos inh	TrxR1 inh	IDH1 R132H inh
CC(C)(C)c1ccc(CN2N=Nc3ccccc3S2(=O)=O)cc1	n	-49	n	u	n
Cc1ccc(NC(=O)c2sc3nc(N4CCOCC4)c4c(c3c2N)CC(C)(C)OC4)cc1	n	n	n	n	n
COc1cc(C#Cc2c(-c3ccccc3)n(C)c3ccccc23)cc(OC)c1	n	n	n	45µM	n
O=Cc1ccc(I)cc1	n	x	x	n	x
COC(CN(C)C(C(=O)NC1CCCCC1)c1ccccc1)OC (centres undefined)	n	n	n	n	n
CN(C)C(=O)NC1CCCCCCC1	x	n	x	x	x
O=C(CCC(=O)Nc1ccccc1Cl)N/N=C/c1ccccc1	n	-47	n	n	n
[O-]/C(=C(\C(=S)Nc1cccc2ccccc12)[n+]1ccccc1)c1ccc(OC(F)F)cc1	n	-40.5	n	n	n
O=C(c1ccccc1)n1c(=O)c(F)cn(COCCBr)c1=O	n	n	n	45µM	n
CC[C@H](C)[C@H](NC(=O)[C@H](CO)NC(=O)[C@H](CC(C)C)NC(=O)[C@H](CO)NC(=O)[C@@H]1CCCN1C(=O)[C@H](CC(N)=O)NC(=O)[C@@H](N)CC(=O)O)C(=O)N[C@@H](CC(=O)O)C(=O)N[C@@H](CC(C)C)C(=O)N[C@H](C(=O)N[C@@H](Cc1ccccc1)C(=O)N[C@@H](Cc1cnc[nH]1)C(=O)N[C@@H](CC(C)C)C(=O)N[C@@H](CC(C)C)C(=O)N[C@@H](CCCNC(=N)N)C(=O)N[C@H](C(=O)N[C@@H](CC(C)C)C(=O)N[C@@H](CC(C)C)C(=O)N[C@@H](CCC(=O)O)C(=O)N[C@@H](CC(C)C)C(=O)N[C@@H](C)C(=O)N[C@@H](CCCNC(=N)N)C(=O)N[C@H](C(=O)N[C@@H](CCC(N)=O)C(=O)N[C@@H](CO)C(=O)N[C@@H](CCC(N)=O)C(=O)N[C@@H](CCCNC(=N)N)C(=O)N[C@@H](CCC(=O)O)C(=O)N[C@@H](CCCNC(=N)N)C(=O)N[C@@H](C)C(=O)N[C@@H](CCC(=O)O)C(=O)N[C@@H](CCC(N)=O)C(=O)N[C@@H](CC(N)=O)C(=O)N[C@@H](CCCNC(=N)N)C(=O)N[C@H](C(=O)N[C@H](C(=O)N[C@@H](Cc1ccccc1)C(=O)N[C@@H](CC(=O)O)C(=O)N[C@@H](CO)C(=O)N[C@H](C(N)=O)C(C)C)[C@@H](C)CC)[C@@H](C)CC)[C@@H](C)O)[C@@H](C)O)[C@@H](C)O	x	n	x	x	x
COc1cc(OC)c(/C=C/c2nc3ccccc3o2)c(OC)c1	n	x	x	n	x
Cc1cc(SCC(=O)N/N=C/c2ccco2)nc2ccccc12	n	-32.0	n	n	n
O=C(N(c1ccccc1)c1ccccc1)N(c1ccccc1)c1ccccc1	n	n	n	n	n
Cc1c(Cl)cccc1NC(CC(=O)c1ccccc1)C(=O)OCC(=O)c1cccs1 (centres undefined)	n	n	n	40µM	n
O=C1/C(=C/c2ccncc2)SC(=S)N1Nc1ccccc1	n	n	u	4.5µM	n
CCCn1c(=O)c2[nH]c(-c3ccc(S(=O)(=O)O)cc3)nc2n(CCC)c1=O	n	x	n	22µM!	n
CCOC(=O)c1c(NC(=S)NC)sc2c1CC(C)(C)SC2	n	n	n	11.2µM	n
COc1cc2c(cc1OC)C(C)N(C(=O)c1cccs1)CC2 (centres undefined)	n	n	n	n	n
Cc1ccc(CN(C)C(=O)C2CCC(=O)N(CC3CCCCC3)C2)o1 (centres undefined)	n	x	n	40µM	n
O=C(O)C1Nc2c(C(=O)N3CCOCC3)cccc2C2C=CCC12 (centres undefined)	n	-34	n	1.6µM	n
Cc1cc2ccccc2cn1	n	x	x	n	x
CCOc1ccccc1-c1nnc2n1N=C(c1cc(OC)ccc1OC)CS2	x	n	x	x	x
CN1c2cccc3cccc(c23)N(C)C1(C)C	n	-33.2	n	n	n
CCCn1c(N)c(C(=O)CSc2ncn[nH]2)c(=O)n(C)c1=O	n	x	n	n	n
C=C1C=C(C(F)F)n2ncc(C(=O)Nc3ccc(Br)cc3C(F)(F)F)c2N1	n	x	x	n	x
CCN(CC)S(=O)(=O)c1ccc(NC(=O)CSc2nnc3c(n2)[nH]c2ccccc23)cc1	n	x	x	n	x
O=C(CCl)N(CCc1ccccc1)CCc1ccccc1	n	n	n	11µM	n
Cc1c(CC(=O)N2CCN(C(=O)C3COc4ccccc4O3)CC2)c(=O)oc2cc(O)ccc12 (centres undefined)	n	n	n	89µM	n
Cc1noc(C)c1-c1ccc2ncnc(NCC3CCN(C)CC3)c2c1	x	n	x	x	x
